ChEMBL document CHEMBL2218924, “A broad activity screen in support of a chemogenomic map for kinase signalling research and drug discovery” (Biochem J, 2013)

Key:
[1] = target: Serine/threonine-protein kinase 33 (Homo sapiens) (UniProt Q9BYT3); details: at 1 µM
[2] = target: Serine/threonine-protein kinase 33 (Homo sapiens) (UniProt Q9BYT3); details: at 10 µM
[3] = target: Serine/threonine-protein kinase PLK2 (Homo sapiens) (UniProt Q9NYY3); details: at 1 µM
[4] = target: Serine/threonine-protein kinase PLK2 (Homo sapiens) (UniProt Q9NYY3); details: at 10 µM
[5] = target: Tyrosine-protein kinase SYK (Homo sapiens) (UniProt P43405); details: at 1 µM
[6] = target: Tyrosine-protein kinase SYK (Homo sapiens) (UniProt P43405); details: at 10 µM
[7] = target: T1, Mitogen-activated protein kinase kinase kinase 7 (Homo sapiens) (UniProt O43318); details: at 1 µM
T1 sequence (whole entry): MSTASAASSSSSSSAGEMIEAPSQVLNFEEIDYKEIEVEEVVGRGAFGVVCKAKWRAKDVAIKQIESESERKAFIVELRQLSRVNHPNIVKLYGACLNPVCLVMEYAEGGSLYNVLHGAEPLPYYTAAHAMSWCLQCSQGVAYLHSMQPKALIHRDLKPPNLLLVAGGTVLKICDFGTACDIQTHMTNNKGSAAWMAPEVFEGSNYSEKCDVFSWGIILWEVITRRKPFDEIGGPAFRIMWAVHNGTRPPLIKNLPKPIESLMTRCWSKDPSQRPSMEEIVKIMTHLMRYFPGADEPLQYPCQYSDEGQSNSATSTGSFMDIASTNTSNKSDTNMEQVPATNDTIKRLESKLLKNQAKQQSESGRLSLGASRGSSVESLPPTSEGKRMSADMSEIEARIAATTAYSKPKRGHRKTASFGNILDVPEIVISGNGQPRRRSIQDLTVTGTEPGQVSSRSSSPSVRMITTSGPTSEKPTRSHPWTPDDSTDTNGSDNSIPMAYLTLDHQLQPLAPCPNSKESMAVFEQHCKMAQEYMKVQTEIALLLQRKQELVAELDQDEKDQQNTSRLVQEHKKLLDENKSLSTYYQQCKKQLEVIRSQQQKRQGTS

[8] = target: T1, Mitogen-activated protein kinase kinase kinase 7 (Homo sapiens); details: at 10 µM
[9] = target: T2, Serine/threonine-protein kinase TAO1 (Homo sapiens) (UniProt Q7L7X3); details: at 1 µM
T2 sequence (whole entry): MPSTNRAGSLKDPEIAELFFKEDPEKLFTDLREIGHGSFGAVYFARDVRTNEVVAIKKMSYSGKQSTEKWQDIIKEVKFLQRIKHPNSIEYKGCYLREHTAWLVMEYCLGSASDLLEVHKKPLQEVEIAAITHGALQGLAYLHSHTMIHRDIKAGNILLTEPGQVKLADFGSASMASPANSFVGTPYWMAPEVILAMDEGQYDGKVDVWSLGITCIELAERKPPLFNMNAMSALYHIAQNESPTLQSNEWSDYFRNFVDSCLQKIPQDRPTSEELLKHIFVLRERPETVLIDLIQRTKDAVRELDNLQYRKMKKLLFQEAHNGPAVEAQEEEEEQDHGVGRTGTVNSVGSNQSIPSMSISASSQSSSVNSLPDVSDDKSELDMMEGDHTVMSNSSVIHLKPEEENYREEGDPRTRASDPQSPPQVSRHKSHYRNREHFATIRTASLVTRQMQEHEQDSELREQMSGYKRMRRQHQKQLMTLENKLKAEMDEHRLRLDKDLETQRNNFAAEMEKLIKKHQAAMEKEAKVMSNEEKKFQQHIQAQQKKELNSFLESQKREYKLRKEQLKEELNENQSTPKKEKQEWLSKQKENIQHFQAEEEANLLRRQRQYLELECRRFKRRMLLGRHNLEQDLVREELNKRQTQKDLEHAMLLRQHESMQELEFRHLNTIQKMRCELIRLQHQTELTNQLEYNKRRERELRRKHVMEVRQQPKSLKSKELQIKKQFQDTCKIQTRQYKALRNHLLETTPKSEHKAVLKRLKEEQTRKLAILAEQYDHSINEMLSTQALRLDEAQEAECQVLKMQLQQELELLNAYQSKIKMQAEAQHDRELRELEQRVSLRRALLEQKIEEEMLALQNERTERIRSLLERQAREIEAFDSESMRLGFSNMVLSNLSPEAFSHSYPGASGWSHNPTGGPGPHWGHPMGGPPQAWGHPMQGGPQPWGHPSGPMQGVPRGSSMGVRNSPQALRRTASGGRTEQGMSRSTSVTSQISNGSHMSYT

[10] = target: T2, Serine/threonine-protein kinase TAO1 (Homo sapiens); details: at 10 µM
[11] = target: T3, Serine/threonine-protein kinase TAO2 (Homo sapiens) (UniProt Q9UL54); details: at 1 µM
T3 sequence (whole entry): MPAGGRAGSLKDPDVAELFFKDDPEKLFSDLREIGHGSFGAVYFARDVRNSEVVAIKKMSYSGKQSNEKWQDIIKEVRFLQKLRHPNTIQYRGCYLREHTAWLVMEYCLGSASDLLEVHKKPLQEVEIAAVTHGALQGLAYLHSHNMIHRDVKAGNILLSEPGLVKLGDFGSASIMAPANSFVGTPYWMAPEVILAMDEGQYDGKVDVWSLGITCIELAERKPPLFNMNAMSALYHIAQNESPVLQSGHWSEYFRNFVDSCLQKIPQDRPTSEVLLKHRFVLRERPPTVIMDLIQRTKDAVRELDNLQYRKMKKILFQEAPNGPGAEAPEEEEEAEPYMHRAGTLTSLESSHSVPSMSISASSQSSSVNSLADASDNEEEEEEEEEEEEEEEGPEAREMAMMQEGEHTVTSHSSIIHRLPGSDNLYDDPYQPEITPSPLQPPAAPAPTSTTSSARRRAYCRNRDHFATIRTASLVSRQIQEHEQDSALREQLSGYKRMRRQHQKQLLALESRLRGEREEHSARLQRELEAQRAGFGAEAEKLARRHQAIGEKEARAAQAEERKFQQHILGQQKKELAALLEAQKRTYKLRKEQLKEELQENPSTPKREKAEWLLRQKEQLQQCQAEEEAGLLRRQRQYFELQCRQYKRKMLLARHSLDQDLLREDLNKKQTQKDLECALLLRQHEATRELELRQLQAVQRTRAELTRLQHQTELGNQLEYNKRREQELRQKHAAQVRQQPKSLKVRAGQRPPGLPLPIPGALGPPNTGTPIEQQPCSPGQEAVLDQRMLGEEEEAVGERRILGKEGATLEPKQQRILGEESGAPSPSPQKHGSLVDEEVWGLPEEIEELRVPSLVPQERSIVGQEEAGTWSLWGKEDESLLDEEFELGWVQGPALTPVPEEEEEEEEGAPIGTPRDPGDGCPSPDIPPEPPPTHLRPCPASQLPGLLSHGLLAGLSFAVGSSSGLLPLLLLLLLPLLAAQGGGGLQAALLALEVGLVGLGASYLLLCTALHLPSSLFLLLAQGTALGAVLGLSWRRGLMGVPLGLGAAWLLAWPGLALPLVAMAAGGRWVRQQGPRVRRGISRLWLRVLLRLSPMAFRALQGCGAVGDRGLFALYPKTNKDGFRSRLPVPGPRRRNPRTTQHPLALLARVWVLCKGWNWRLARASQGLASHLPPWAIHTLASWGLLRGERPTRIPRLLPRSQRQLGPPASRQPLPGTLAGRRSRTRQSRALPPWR

[12] = target: T3, Serine/threonine-protein kinase TAO2 (Homo sapiens); details: at 10 µM
[13] = target: T4, Serine/threonine-protein kinase TAO3 (Homo sapiens) (UniProt Q9H2K8); details: at 1 µM
T4 sequence (whole entry): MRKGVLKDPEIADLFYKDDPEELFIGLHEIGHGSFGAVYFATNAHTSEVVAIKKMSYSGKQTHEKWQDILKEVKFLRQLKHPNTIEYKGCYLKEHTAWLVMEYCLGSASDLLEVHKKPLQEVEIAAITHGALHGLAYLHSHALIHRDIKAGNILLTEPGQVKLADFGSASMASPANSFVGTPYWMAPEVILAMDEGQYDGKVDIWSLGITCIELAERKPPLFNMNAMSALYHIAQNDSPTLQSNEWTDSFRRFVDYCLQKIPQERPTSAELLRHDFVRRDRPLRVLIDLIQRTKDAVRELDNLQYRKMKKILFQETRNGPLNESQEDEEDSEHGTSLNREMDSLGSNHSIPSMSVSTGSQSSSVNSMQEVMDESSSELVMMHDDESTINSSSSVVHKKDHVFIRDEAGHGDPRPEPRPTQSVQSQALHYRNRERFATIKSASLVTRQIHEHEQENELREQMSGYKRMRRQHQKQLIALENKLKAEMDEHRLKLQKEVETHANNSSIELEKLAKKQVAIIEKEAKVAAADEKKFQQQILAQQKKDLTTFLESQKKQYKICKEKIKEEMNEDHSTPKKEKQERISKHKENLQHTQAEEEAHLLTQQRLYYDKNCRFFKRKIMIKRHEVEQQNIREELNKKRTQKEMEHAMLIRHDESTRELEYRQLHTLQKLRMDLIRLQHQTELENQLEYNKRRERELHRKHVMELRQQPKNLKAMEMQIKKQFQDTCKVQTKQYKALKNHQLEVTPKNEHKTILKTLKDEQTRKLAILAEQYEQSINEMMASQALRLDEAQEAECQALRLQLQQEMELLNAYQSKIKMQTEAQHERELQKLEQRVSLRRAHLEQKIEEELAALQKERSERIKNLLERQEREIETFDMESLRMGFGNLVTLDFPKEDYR

[14] = target: T4, Serine/threonine-protein kinase TAO3 (Homo sapiens); details: at 10 µM
[15] = target: T5, Serine/threonine-protein kinase TBK1 (Homo sapiens) (UniProt Q9UHD2); details: at 1 µM
T5 sequence (whole entry): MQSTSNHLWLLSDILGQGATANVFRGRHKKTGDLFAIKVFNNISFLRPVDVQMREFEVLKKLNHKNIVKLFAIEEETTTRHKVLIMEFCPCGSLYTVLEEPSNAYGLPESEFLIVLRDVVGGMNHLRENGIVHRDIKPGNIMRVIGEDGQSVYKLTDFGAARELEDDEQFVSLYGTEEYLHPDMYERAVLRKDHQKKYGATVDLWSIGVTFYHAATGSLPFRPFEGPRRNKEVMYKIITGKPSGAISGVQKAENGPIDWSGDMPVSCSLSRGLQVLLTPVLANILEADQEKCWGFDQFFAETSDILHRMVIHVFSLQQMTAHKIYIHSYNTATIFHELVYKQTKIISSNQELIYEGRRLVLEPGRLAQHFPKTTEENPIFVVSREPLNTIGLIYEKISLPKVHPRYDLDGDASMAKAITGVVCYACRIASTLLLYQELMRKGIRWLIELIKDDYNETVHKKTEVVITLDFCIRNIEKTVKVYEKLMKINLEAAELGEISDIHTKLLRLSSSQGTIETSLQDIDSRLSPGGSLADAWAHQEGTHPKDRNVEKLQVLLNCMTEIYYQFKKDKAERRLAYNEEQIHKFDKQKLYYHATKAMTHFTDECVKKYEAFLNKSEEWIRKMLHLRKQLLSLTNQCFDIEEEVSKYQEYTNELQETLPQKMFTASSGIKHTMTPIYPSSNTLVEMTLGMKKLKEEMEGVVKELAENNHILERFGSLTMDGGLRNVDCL

[16] = target: T5, Serine/threonine-protein kinase TBK1 (Homo sapiens); details: at 10 µM
[17] = target: T6, TGF-beta receptor type-1 (Homo sapiens) (UniProt P36897); details: at 1 µM
T6 sequence (whole entry): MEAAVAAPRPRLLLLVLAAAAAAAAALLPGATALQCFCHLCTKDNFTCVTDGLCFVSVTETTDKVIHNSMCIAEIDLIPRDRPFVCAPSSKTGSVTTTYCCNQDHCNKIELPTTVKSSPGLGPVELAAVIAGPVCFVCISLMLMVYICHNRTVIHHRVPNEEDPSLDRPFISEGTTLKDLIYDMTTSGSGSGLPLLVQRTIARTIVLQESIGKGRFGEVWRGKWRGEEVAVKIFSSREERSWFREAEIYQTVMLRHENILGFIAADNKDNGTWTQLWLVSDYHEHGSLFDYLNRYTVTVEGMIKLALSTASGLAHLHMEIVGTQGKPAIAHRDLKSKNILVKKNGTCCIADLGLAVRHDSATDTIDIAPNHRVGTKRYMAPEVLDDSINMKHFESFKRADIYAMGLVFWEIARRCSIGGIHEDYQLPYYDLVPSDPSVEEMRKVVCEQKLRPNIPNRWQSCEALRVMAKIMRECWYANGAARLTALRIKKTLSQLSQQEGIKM

[18] = target: T6, TGF-beta receptor type-1 (Homo sapiens); details: at 10 µM
[19] = target: Insulin-like growth factor 1 receptor (Homo sapiens) (UniProt P08069); details: at 1 µM
Chain of Insulin-like growth factor 1 receptor (Homo sapiens) (P08069 31-736 limits assumed): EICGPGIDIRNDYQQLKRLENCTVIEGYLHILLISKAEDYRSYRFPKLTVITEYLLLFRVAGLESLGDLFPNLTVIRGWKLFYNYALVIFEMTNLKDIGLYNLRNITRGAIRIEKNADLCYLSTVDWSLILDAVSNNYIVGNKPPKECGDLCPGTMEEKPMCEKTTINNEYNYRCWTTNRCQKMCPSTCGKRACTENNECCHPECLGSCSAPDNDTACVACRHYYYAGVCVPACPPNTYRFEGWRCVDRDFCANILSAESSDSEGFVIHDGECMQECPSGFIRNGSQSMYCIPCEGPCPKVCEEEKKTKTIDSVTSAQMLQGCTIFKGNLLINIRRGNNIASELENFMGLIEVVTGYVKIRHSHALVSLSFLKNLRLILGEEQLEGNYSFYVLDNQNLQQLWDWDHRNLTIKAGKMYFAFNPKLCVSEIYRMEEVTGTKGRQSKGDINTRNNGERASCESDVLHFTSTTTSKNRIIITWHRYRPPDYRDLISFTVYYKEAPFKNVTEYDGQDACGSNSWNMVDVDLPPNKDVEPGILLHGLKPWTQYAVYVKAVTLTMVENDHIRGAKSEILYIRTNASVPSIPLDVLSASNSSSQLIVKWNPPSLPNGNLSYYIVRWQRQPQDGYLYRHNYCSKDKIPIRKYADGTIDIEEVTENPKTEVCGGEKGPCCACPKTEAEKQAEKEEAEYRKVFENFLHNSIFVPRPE
Chain of Insulin-like growth factor 1 receptor (Homo sapiens) (P08069 741-1367 limits assumed): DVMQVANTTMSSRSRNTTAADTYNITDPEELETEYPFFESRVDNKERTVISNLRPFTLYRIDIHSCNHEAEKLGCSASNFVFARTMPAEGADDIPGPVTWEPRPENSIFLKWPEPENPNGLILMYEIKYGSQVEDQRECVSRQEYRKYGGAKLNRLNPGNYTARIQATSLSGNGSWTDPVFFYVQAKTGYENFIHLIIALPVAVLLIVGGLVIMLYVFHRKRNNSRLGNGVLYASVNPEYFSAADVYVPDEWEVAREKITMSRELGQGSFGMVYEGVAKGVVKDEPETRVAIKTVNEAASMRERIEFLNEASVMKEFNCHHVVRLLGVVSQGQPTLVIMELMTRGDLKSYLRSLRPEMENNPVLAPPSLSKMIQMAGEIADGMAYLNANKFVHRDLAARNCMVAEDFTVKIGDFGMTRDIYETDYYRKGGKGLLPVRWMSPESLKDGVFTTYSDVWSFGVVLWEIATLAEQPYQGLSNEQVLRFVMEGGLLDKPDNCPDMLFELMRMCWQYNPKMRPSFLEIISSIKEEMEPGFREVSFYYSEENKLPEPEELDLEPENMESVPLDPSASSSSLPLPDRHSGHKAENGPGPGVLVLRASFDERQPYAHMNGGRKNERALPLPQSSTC

[20] = target: Insulin-like growth factor 1 receptor (Homo sapiens) (UniProt P08069); details: at 10 µM

Chain of Serine/threonine-protein kinase PLK2 (Homo sapiens) (Q9NYY3 whole entry, looked up): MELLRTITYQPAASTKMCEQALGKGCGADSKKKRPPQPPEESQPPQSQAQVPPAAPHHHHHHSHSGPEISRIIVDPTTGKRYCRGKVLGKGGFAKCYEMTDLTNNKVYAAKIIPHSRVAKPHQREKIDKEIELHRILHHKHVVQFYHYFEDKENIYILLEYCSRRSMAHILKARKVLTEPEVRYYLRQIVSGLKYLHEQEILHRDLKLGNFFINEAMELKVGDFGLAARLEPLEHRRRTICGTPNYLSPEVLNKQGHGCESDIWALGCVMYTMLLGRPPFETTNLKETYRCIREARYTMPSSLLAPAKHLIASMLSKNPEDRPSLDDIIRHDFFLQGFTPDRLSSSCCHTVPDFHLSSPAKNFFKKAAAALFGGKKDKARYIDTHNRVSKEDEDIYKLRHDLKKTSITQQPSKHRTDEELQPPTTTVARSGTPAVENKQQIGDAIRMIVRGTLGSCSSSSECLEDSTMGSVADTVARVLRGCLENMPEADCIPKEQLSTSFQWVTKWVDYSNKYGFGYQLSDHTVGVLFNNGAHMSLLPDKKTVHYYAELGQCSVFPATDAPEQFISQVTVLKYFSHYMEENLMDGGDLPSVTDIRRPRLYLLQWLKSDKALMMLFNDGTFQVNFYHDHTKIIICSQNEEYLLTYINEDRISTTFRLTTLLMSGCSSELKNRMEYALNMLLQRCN
Chain of Serine/threonine-protein kinase 33 (Homo sapiens) (Q9BYT3 whole entry, looked up): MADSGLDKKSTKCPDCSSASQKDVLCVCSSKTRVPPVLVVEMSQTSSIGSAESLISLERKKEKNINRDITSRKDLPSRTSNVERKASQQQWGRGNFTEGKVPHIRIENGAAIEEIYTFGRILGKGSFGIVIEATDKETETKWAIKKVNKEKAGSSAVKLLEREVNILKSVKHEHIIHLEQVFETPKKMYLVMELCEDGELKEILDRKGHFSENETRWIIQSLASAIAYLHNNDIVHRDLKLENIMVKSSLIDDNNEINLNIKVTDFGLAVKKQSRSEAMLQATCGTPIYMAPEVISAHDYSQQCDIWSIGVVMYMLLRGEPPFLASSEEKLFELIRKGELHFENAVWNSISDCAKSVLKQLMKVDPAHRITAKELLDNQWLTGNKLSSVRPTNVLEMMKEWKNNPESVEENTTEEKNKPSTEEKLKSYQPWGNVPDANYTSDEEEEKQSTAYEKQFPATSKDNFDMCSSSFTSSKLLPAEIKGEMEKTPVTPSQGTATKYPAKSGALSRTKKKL

SMILES | residual activity [1] | residual activity [2] | residual activity [3] | residual activity [4] | residual activity [5] | residual activity [6] | residual activity [7] | residual activity [8] | residual activity [9] | residual activity [10] | residual activity [11] | residual activity [12] | residual activity [13] | residual activity [14] | residual activity [15] | residual activity [16] | residual activity [17] | residual activity [18] | residual activity [19] | residual activity [20]
C[S+]([O-])c1ccc(-c2nc(-c3ccc(F)cc3)c(-c3ccncc3)[nH]2)cc1 (centres undefined) | 106% | 109% | 116% | 103% | 112% | 101% | 106% | 101% | 100% | 77% | 111% | 79% | 108% | 79% | 124% | 111% | 130% | 77% | 117% | 122%
CCn1cnc2c(Nc3cccc(Cl)c3)nc(N[C@@H]3CCCC[C@@H]3N)nc21 | 87% | 42% | 92% | 54% | 99% | 57% | 89% | 65% | 68% | 15% | 81% | 33% | 82% | 43% | 68% | 45% |  | 79% | 71% | 44%
COc1cc(OC)c(/C=C2\C(=O)Nc3ccccc32)c(OC)c1 | 92% | 92% | 100% | 92% | 102% | 96% | 92% | 81% | 95% | 83% | 104% | 81% | 90% | 68% | 61% | 56% | 79% | 81% | 95% | 98%
